# A selection: hits, their analogues and other compounds. The true share with any hit is near 8%.
# PostGolgi yeast = growth inhibition of a yeast mutant, post-Golgi transport screen; post-Golgi transport phenotypic cell assay; inhibition, % at 10 µM; hit rate 0.9% among 98,000; AID 739;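 further: yeast cells grown in 1536-well plates; yeast grown about 18 h at 30C before absorbance read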
# Cav32 inh = inhibitors of human Cav3.2 T-type calcium channel | O95180 | Cav3.2-expressing cells, Fluo-4 calcium fluorescence FDSS; active compounds read low | B-score at 10 µM | hit rate 4% among 100,000;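 active means single-dose well whose peak fluorescence ratio is a statistical outlier from its plate by either plate-standardised score or position-corrected B-score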
# Target sequence (O95180 whole entry, looked up): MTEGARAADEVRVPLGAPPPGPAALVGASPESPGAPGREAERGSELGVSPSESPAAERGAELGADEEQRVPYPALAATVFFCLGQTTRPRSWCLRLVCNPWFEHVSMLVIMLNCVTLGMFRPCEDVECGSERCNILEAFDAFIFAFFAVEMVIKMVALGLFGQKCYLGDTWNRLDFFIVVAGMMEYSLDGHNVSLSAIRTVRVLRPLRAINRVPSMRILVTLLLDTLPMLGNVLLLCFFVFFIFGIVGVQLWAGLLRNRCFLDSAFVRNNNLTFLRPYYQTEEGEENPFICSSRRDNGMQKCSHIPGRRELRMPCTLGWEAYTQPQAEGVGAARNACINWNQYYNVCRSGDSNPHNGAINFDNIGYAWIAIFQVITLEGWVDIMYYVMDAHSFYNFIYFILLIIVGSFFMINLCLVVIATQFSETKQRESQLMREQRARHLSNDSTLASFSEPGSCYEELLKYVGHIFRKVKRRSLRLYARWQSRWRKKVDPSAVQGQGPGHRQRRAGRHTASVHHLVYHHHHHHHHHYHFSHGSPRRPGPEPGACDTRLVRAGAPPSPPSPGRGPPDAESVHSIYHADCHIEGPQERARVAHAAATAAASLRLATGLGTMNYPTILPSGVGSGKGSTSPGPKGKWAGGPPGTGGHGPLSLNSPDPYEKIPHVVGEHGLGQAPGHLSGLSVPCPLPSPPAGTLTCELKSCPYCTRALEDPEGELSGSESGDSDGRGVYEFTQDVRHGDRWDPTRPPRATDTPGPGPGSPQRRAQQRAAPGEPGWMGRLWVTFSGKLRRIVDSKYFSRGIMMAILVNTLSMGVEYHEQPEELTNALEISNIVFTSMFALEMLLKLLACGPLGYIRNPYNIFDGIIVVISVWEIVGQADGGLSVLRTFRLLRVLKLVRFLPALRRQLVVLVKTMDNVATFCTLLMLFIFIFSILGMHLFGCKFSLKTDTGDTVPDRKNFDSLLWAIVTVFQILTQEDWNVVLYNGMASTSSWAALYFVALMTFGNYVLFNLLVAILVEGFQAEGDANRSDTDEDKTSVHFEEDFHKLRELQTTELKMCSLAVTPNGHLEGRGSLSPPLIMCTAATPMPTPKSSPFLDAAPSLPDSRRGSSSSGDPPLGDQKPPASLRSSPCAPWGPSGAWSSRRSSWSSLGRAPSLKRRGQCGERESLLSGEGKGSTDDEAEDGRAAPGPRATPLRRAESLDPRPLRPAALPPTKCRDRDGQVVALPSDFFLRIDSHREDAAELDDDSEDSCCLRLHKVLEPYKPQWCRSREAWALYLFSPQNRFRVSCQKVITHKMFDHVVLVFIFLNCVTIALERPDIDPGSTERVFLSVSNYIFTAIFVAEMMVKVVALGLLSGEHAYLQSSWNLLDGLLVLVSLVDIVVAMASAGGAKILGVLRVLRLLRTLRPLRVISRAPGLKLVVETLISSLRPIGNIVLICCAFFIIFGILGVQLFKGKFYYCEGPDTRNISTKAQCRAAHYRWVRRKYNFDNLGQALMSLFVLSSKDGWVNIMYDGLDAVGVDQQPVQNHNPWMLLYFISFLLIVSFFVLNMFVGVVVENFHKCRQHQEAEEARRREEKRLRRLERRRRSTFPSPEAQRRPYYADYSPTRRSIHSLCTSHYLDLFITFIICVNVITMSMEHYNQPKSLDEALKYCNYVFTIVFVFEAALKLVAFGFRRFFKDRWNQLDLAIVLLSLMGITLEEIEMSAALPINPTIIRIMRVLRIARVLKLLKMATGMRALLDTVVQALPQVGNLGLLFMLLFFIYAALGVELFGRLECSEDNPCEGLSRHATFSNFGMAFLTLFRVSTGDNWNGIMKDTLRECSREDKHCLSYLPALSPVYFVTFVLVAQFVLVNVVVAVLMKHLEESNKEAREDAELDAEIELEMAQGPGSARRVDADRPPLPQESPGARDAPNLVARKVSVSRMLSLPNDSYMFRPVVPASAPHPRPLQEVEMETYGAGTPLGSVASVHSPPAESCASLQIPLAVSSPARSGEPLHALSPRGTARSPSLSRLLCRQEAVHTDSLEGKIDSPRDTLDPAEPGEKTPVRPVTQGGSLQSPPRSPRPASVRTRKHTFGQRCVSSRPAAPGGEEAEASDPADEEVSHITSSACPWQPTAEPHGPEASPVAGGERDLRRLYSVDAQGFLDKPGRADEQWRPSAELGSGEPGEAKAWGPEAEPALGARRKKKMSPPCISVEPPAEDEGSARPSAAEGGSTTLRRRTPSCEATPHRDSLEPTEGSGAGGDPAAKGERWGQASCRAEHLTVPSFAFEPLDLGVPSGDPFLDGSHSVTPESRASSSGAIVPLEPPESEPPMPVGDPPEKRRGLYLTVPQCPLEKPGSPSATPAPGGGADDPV
# PostGolgi ctrl = yeast control strain growth, post-Golgi counter-screen | efflux-deficient yeast background strain, growth absorbance A615, 16 h | inhibition, % at 10 µM | hit rate 5% among 98,000 | AID 738
# PTK2B oligo ant = Pyk2 (human) oligomerization antagonism. Q14289. Q293 cells, Pyk2 FERM NanoBiT luminescence; active compounds read low. z-score (the deposit names both 25 µM and 10 µM). hit rate 0.83% among 99,000;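 active means Z-score of -3 or lower, scaled per plate to the spread of control and sample wells; inactive means z-score above -3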;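 further: negative z-score means lost luminescence so less FERM oligomerization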
# Numbers without * were called inactive; · = no result shown. Unless noted, no stated cut-off is given here; in the data, active means inhibition above about 30%; inactive means the rest.
SMILES,PostGolgi yeast,Cav32 inh,PostGolgi ctrl,PTK2B oligo ant
CC(C(=O)Nc1ccccc1C(=O)N1CCOCC1)N(c1ccccc1)S(C)(=O)=O (stereo not given),·,0.48,·,-0.13
O=C1C(Cl)=C(NCCc2ccccc2)C(=O)N1CCc1ccccc1,-12,0.67,11,-1
Cn1cccc1Cc1nnc(SCC(=O)NC2CCCC2)n1-c1ccc(F)cc1,8,1.1,4,·
Cc1cc(-c2ccco2)c(C#N)c2nc3ccccc3n12,25,-0.69,83*,-0.04
CC(C)(C)NC(=O)NC(=O)COC(=O)c1ccco1,2,-0.017,-9,-0.48
CCc1nccn1S(=O)(=O)c1ccc(OC)c(C)c1C,-6,-3.8*,8,0.59
CCOC(=O)c1ccc(N2C(=O)c3n[nH]c(C)c3C2c2ccc(OC)cc2OC)cc1 (stereo not given),·,0.82,·,-3.2*
NC(=O)CC(NC(=O)c1cccc(Br)c1)c1ccc(N2CCC(N3CCCC3)CC2)c([N+](=O)[O-])c1 (stereo not given),·,-0.29,·,·
O=C(Nc1nccs1)c1ccc(S(=O)(=O)NCC2CCCCC2)cc1,18,-1.4,41*,-2.1
c1ccc(Cn2nnnc2C(c2cccs2)N2CCc3ccccc3C2)cc1 (stereo not given),-9,-3.8*,19,-2.4
CCC1(CC)Cc2ccccc2-c2nc(CN3CCOCC3)[nH]c(=O)c21,-7,-0.68,12,-1.4
CC(C)(C)n1nnnc1C(c1ccncc1)N1CCN(c2ccc(O)cc2)CC1 (stereo not given),0,-0.0022,11,-0.32
CCC(=O)Nc1nc(-c2ccccc2)ns1,·,-0.018,·,-0.23
COc1ccccc1N(CC(=O)NCC1CCCO1)C(=O)CCC(=O)Nc1nccs1 (stereo not given),·,0.0078,·,0.01
Cc1cc(-c2nn3c(C)nnc3s2)ccc1NC(=O)C(C)(C)C,·,1.1,·,0.1
CCc1ccc2nc(NC(=O)CCCc3cccs3)sc2c1,1,·,1,0.65
Cc1ccsc1C1C=C(c2cccc(Br)c2)Nc2ncnn21 (stereo not given),12,-4.6,37*,-2.3
O=C(O)c1cccc(CN2C(=O)CSC2=O)c1,-2,0.54,36*,-0.08
COC(=O)CSc1nc2cc3c(cc2cc1C)OCCO3,6,-1.8,36*,0.3
CCc1cccc(CC)c1-n1c(SCn2nnc3ccccc3c2=O)nnc1-c1cccnc1,-1,-5.3*,8,-2.4
C=C(C)Cn1c(SCC)nc2ccccc2c1=O,1,-3.8,44*,-0.38
Cc1ccc(-c2c3c(=O)n(C)c(=O)n(C)c3cn2Cc2ccccc2)cc1,-3,·,17,-0.37
Cc1cc2c3nonc3ccc2n1-c1ccccc1,5,-1.5,35*,-0.84
O=C(CSc1ncc(-c2ccc(F)cc2)n1Cc1ccco1)Nc1nccs1,1,-0.2,-8,0.18
CC(C)n1nc(C(=O)OCC(=O)c2c[nH]c3ccccc23)c2ccccc2c1=O,-3,0.6,29,-3.6*
SMILES,PostGolgi yeast,Cav32 inh,PostGolgi ctrl,PTK2B oligo ant
CCCCCn1c(=O)c(C(=O)OCC)c(O)c2ccccc21,2,·,-5,-0.04
Cc1cccc(C(=O)NNC2=C(C(=O)C(F)(F)F)CCC2)c1O,10,-8*,5,0.36
COc1ccccc1C/C(N)=N/OC(=O)COc1ccc(C)cc1C,·,-1.9,·,-1.1
Cc1cc(C(=O)CSc2nnc(Nc3ccccc3F)s2)c(C)n1CC1CCCO1 (stereo not given),3,-6.9*,9,0.23
O=C(CCC(=O)OCC(=O)c1ccc(Cl)cc1Cl)Nc1cccc2cccnc12,2,-0.7,38*,1.4
O=C1c2ccsc2SCCN1Cc1ccc(Cl)cc1Cl,-8,-4.6*,5,-0.7
CCCCOc1ccc2c(C)cc(=O)oc2c1OCCCC,·,-2.2,·,-0.59
O=C(Cn1nc(C(F)(F)F)c2c1CCC2)Nc1ccccc1C(F)(F)F,·,-2,·,-0.3
CCc1cccc(C)c1N(C(=O)Cn1c(COC)nc2ccccc21)C(C)COC (stereo not given),-3,-0.5,10,-0.53
COC(=O)c1c(O)cc(C(C)(C)C)n(-c2ccccc2)c1=O,·,·,·,-0.11
Cc1ccc2nc(N3CCN(Cc4nnnn4Cc4ccccc4)CC3)c(C#N)cc2c1,-5,-2.5,20,0.98
CCOC(=O)C(C(=O)OCC)C(Nc1ccc(Br)cc1)c1ccccc1 (stereo not given),-6,-0.21,11,-0.81
Cc1nc(-c2cccc(NS(=O)(=O)c3ccc4ccccc4c3)c2)cs1,8,-2.4,39*,-0.23
NC(=O)/C(=N\OC(=O)c1ccco1)c1nc(-c2ccc(Br)cc2)cs1,3,-0.8,1,-0.77
O=C(NCc1ccccc1)C(c1ccc(O)cc1)N(C(=O)Cn1nnc(-c2cccs2)n1)c1ccc2c(c1)OCCO2 (stereo not given),·,-3.4,·,-2.8
COC(=O)c1cccc(COC(=O)c2ccc(CS(=O)(=O)c3ccc(C)cc3)cc2)c1,2,0.029,5,0.31
CC(C)(C)C(=O)Nc1ccc(C(=O)NCc2cccnc2)cc1,-4,-0.12,6,0.89
c1ccc(-n2c(SCc3nc(-c4cccs4)no3)nnc2-c2ccco2)cc1,-5,-2.9,34*,-1.8
CCCC(=O)Nc1ccc2oc(-c3ccc(OC)c(Br)c3)nc2c1,7,0.47,7,0.74
Cc1cc(N2CCCCC2)nc(SCc2ccc(C#N)cc2)n1,1,-4.7,40*,-1.1
OC1CCCN(c2c3c(nc4cc(-c5cccc(Cl)c5)nn24)CCC3)C1 (stereo not given),22,1,96*,-3.2*
Cn1c(SCC(=O)c2ccc3c(c2)OCCO3)nnc1C1CC1,·,0.00014,·,0.36
CCCc1nnc(SCc2ccc(OC)cc2)n1N,-8,0.16,5,-0.51
CC(C)CCSc1nc(N2CCOCC2)c2c(c1C#N)CC(C)(C)OC2,-3,-3.8*,18,-1.3
COc1ccc(-c2oc(NC(=O)CSc3ncn[nH]3)c(C#N)c2-c2ccc(OC)cc2)cc1,1,-0.15,16,-4*
SMILES,PostGolgi yeast,Cav32 inh,PostGolgi ctrl,PTK2B oligo ant
CCCCc1ccc(-c2c(C#N)c(N)nc3c2CCCC3)s1,-2,-0.95,12,0.86
O=C(Nc1ccccc1N1CCN(C(=O)c2ccccc2)CC1)c1cc(Br)ccc1Cl,8,-1.9,31*,-2
Cc1cc(C)n(-c2nc3ccccc3n3cnnc23)n1,0,0.42,8,0.32
CN1CCC23c4ccccc4NC1C21CCN(C)C3Nc2ccccc21,·,0.094,·,·
CCN(CC)S(=O)(=O)c1ccc(NS(=O)(=O)c2cccc(C)c2)cc1,0,-4.6*,-3,-1.5
CCCCOc1ccc(OCCCN2CCOCC2)cc1,·,0.45,·,·

# High-throughput results from PubChem.
